The values that follow come from PubChem BioAssay (NCATS).

Assay [1] has as its target Glutathione peroxidase 1 (Homo sapiens) (UniProt P07203). Briefly: Primary qHTS Assay for Inhibitors of Recombinant Selenoprotein Glutathione Peroxidase 1 (GPX1) (AID 1845191). For activity, negative = inhibition: % is set by controls: 0 for no effect and ±100 for the full control effect. Note: nearly all actives have a fitted effect of over 65% in size. Note: potency is the fitted concentration of half-maximal effect. An outline of the steps:
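10 nM GPX1 + cpd, 30 min RT; start w/ 1 mM GSH, 0.5 mM cumene hydroperoxide, 0.5 mM NADPH, 100 nM GR, 0.01% BSA; buffer 50 mM Tris-HCl pH 7.5, 2 mM EDTA, 150 mM NaCl; Fl 340/450, 0 & 15 min.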

For assay [2], the target named is Phospholipid hydroperoxide glutathione peroxidase GPX4 (Homo sapiens) (UniProt P36969). Briefly: Primary qHTS Assay for Inhibitors of Recombinant Selenoprotein Glutathione Peroxidase 4 (GPX4) (AID 1845192). For activity change, negative = inhibition: % is set by controls: 0 for no effect and ±100 for the full control effect. Note: nearly all actives have a fitted effect of over 65% in size. Note: potency is the fitted concentration of half-maximal effect. An outline of the steps:
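NADPH consumption, followed by fluorescence at 340/450 nm between 0 and 15 min, reports GPX4 activity via coupled glutathione reductase (100 nM). Enzyme 200 nM was pre-exposed to compound 30 min; 0.5 mM cumene hydroperoxide and 1 mM GSH served as substrates.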

For assay [3], the target named is Luciferin 4-monooxygenase (Photinus pyralis) (UniProt P08659). The assay can be described thus: Primary firefly luciferase (FLuc) qHTS assay for identification of artifact compounds. (AID 1845220).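 For activity change, negative = inhibition: plate controls were DMSO vehicle for no effect and no enzyme for full effect.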 Note: nearly all actives have a fitted effect of over 60% in size. Note: potency is the fitted concentration of half-maximal effect. An outline of the steps: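 FLuc 10 nM; luciferin 10 uM; ATP 10 uM; Tris-acetate pH 7.6, Mg-acetate 10 mM; 15 min RT preincubation; 5 min reaction; luminescence.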
The nature of assay [4]: Primary fluorescence-based thiol-reactive (MSTI) qHTS assay for identification of artifact compounds. (AID 1845221).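 Note: thiol-reactive compounds lower the probe fluorescence signal; nearly all actives have a fitted effect of over 65% in size.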 Summed up: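 A multi-concentration qHTS design tested compounds against 4 uM MSTI, pH 7.4 phosphate-buffered saline. Plates were protected from light for 1 h at room temperature before imaging fluorescence.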
In assay [5] the test system is Nanoluciferase (engineered Oplophorus gracilirostris luciferase). Briefly: Primary Nanoluciferase (NLuc) qHTS assay for identification of artifact compounds. (AID 1845222).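 For activity, negative = inhibition: NLuc secreted into diluted conditioned medium of S16 cells; 0% = DMSO and -100% = no enzyme.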 Note: potency is the fitted concentration of half-maximal effect. Summed up:
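NLuc from S16 cell medium (1:55) plus test compounds, 15 min, room temperature. Luminescence after Nano-Glo (1:100) addition, 5 min.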

Assay [6] in a line: Primary redox qHTS assay for identification of artifact compounds. (AID 1845223).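 Note: 0% = DMSO and 100% = reference compound.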 Summed up:
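Amplex Red (25 uM) and HRP (250 mU/mL) in HBSS, with compounds for 15 min, then 250 uM DTT for 30 min, room temperature, dark. Fluorescence 525/598 nm read; normalized to DMSO and 10 uM DA3003; Hill fit.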

Assay [7] can be described thus: qHTS profiling for inhibitors of Plasmodium falciparum proliferation (AID 504749).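 For activity, negative = inhibition: 0% = DMSO vehicle and full inhibition = artemisinin control.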 Note: nearly all actives have a fitted effect of over 60% in size. Note: potency is the fitted concentration of half-maximal effect. As to conditions: P. falciparum in erythrocytes, SYBR Green DNA, 72 h, at 28.7 µM (top of the series). Summed up:
(§1)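 Infected RBCs, 0.3% parasitemia/2.5% Hct final; cpd 72 h, 37 C, 5% CO2; lysis buffer with saponin/triton/SYBR Green I, o/n RT dark; FI 485/535; norm. to artemisinin (0.29 uM) and DMSO.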

Another assay deals with 3D7. The assay is described as above. Conditions: P. falciparum in erythrocytes, SYBR Green DNA, 72 h; series mostly up to 28.7 µM. Summed up:
as §1

Another assay has as its system 7G8. The assay is described as above. As to conditions: P. falciparum in erythrocytes, SYBR Green DNA, 72 h; series mostly up to 28.7 µM. Summed up:
as §1

Assay [8] in a line: qHTS drug screen for cell cycle checkpoint inhibitors in PARPi-resistant BRCA-mutant ovarian cancer cell lines. (AID 1963452; calls by dose curve). As to conditions: PEO1/OlaR viability, CellTiter-Glo luminescence, 96 h, stronger effect = lower value. Summed up: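 PEO1, PEO4 and PEO1/OlaR ovarian cancer cells, 600 per well, exposed 96 h at 37C to a dilution series. Viability read by CellTiter-Glo luminescence, normalized to DMSO and empty wells; activity summarized as Z-AUC.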

Records with an inconclusive call do not appear. Activity calls are given as the source filed them. Unless noted, calls come from the whole dose curve; as a rule, active = well fitted curve in the direction sought with a large enough effect; inconclusive = small, poorly fitted or top-dose-only effect, or another doubt; inactive = no such curve, though single readings can be large; an effect the other way counts as inactive or inconclusive. Where a SMILES comes first, the peptide text is derived from it. [ ]: non-standard residue; d: D form. pGlu = O=C1CC[C@@H](C(=O)O)N1; Thz = O=C(O)[C@@H]1CSCN1

Sequence of Phospholipid hydroperoxide glutathione peroxidase GPX4 (Homo sapiens) (P36969 whole entry, looked up): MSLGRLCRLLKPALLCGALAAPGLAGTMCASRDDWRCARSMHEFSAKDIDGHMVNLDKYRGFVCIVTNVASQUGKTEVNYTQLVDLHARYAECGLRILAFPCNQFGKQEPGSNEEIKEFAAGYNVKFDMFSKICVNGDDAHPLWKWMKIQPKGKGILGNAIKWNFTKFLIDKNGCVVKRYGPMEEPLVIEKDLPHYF
Sequence of Glutathione peroxidase 1 (Homo sapiens) (P07203 whole entry, looked up): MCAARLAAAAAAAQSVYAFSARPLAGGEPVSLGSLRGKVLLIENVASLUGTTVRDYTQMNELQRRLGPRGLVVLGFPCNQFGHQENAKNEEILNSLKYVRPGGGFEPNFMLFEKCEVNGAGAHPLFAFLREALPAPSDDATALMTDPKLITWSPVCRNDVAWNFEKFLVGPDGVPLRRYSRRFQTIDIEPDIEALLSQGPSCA

Regarding `O=S(=O)(c1cccc2c(I)cccc12)N1CCCNCC1`, the Potency entry in assay [1] and in assay [2] was “inactive” in each case.
Regarding `CN1CC(=O)N/C1=N/C(=O)Nc1cccc(Cl)c1`, the Potency result in assay [1] and in assay [2] was “inactive” throughout.
Regarding `O=C(O)c1cc([N+](=O)[O-])ccc1NCCCc1ccccc1`, the Potency entry in [1] and in assay [2] was “inactive” in each case.
For the compound `CC12C(=O)OC(=O)C1(C)C1CCC2O1` (stereo unspecified), the Potency result in [1] and in assay [2] was “inactive” each time.
`Cc1ccc(O)c(N=Nc2ccccc2)n1`: the Potency result in [1] and in [2] was “inactive” each time.
Regarding `O=C(O)/C=C\C(=O)O`, the Potency entry in assay [1] and in assay [2] was “inactive” each time.
For the compound `CCCCCCCCCCCCCCCC(=O)OC(CC(=O)O)C[N+](C)(C)C` (stereo unspecified), the Potency entry in assay [1] and in assay [2] was “inactive” in each case.
Take `CC(=O)O[C@H]1C[C@@]2(C)[C@@H](C[C@@H](O)[C@H]3[C@@]4(C)CC[C@@H](O)[C@@H](C)[C@@H]4CC[C@@]32C)/C1=C(\CCC=C(C)C)C(=O)O`: the Potency result in assay [1], in [2], in assay [3] and in assay [5] was “inactive” throughout. Further, the result in assay [4] and in assay [6] was inactive.
`C/C(=N\O)c1ccc(OCC(=O)N2CCCCC2)cc1`: the Potency result in [1], in assay [2] and in [5] was “inactive” each time. Also, the outcome in assay [4] and in assay [6] was inactive.
For the compound `CC1(C)S[C@@H]2[C@H](NC(=O)[C@H](NC(=O)N3CCN(S(C)(=O)=O)C3=O)c3ccccc3)C(=O)N2[C@H]1C(=O)O`, the Potency result (in assay [1]; in assay [2]; in [3]; in assay [5]; in the assay with 3D7; in the assay on 7G8) was “inactive” in each case. Moreover, the call in [4] was inactive. The activity, negative = inhibition in assay [7] (parasite line A) was -8.81% (inactive); in assay [7] (parasite line B), -7.98% (inactive).
In the case of `c1ccc2sc(SSc3nc4ccccc4s3)nc2c1`, the Potency result (in assay [1]; in assay [2]; in the assay on 3D7; in the assay with 7G8) was “inactive” throughout. Also, the activity, negative = inhibition is 6.98% (inactive) in [7] (parasite line A) and -5.71% (inactive) in [7] (parasite line B).
With `C=CCCCCCCCCC(=O)O`, the Potency result (in [1]; in [2]; in the assay on 3D7; with 7G8) was “inactive” throughout. Besides, the activity, negative = inhibition in assay [7] (parasite line A) was 5.45% (inactive); in assay [7] (parasite line B), 15% (inactive).
With `COc1ccc(-c2cc(=S)ss2)cc1`, the Potency in [1] was 11.4 µM (active); in the assay on 7G8, 12.6 µM (active). Moreover, the Potency entry (in [2]; in the assay on 3D7) was “inactive” throughout. Also, the results for the activity, negative = inhibition in assay [7] (parasite line A) and in [7] (parasite line B) were -10.3% (inactive) and -12.9% (inactive), respectively.
`CCN1/C(=C/C(C)=O)Sc2ccc(OC)cc21`: the Potency entry in assay [1] and in assay [2] was “inactive” throughout. Moreover, the results for the Z-AUC in assay [8], in [8] (measured here: PEO1 parental Z-AUC) and in assay [8] (measured here: PEO4 Z-AUC) were 0.945 (inactive), 0.672 and 0.802, respectively.
Turning to `O=C1CC[C@@H](C(=O)N2CSC[C@H]2C(=O)O)N1` ([pGlu]-[Thz]-OH), the Potency entry (in assay [1]; in assay [2]; in assay [3]; in assay [5]; in the assay on 3D7; in the assay with 7G8) was “inactive” each time. For the same compound, the result in assay [4] and in [6] was inactive. Moreover, the activity, negative = inhibition in assay [7] (parasite line A) was 14.8% (inactive); in assay [7] (parasite line B), 2.84% (inactive).
As for `O=C(O)Cc1cccc(-c2cc(CCCCCCc3ccc(O[C@H]4O[C@H](CO)[C@@H](O)[C@H](O)[C@@H]4O)c(-c4cccc(CC(=O)O)c4)c3)ccc2O[C@H]2O[C@H](CO)[C@@H](O)[C@H](O)[C@@H]2O)c1`, the activity, negative = inhibition in [1] is -5.05% [at 0.4 µM] (inactive); in assay [5], 3.7% [at 0.464 µM] (inactive). The activity change, negative = inhibition in assay [2] is -19% [at 0.409 µM] (inactive). The outcome in [3] is “inactive [at 0.464 µM]”. The activity change, negative = thiol reactive in [4] is 33.1% [at 0.461 µM] (inactive). The redox activity (% of DA3003) in assay [6] is 1.45% [at 0.461 µM] (inactive).
On to `C[C@H](O)[C@H](O)[C@H]1CNc2nc(N)[nH]c(=O)c2N1`, for which the figures for the Potency in [1] and in [2] were 18 µM (active) and 20.2 µM (active), respectively. Besides, the Potency result in assay [3] and in assay [5] was “inactive” throughout. Moreover, the outcome in assay [4] and in [6] was inactive.
In the case of `Cc1ccc2c(n1)Oc1ccc(C(C)C(=O)OCC(=O)N(C)C)cc1C2` (stereo unspecified), the Potency entry in assay [1], in [2] and in assay [5] was “inactive” each time. Moreover, the outcome in [4] and in assay [6] was inactive.
`NC(=O)C(c1ccccc1)(c1ccccc1)[C@@H]1CCN(CCc2ccc3c(c2)CCO3)C1`: the Potency entry (in assay [1]; in assay [2]; in the assay on 3D7) was “inactive” in each case. Moreover, the activity, negative = inhibition in assay [7] (parasite line A) is -17.4% (inactive); in assay [7] (parasite line B) it was -5.16% (inactive). Moreover, the Potency in the assay with 7G8 was 11.2 µM (active).
For the compound `Cc1cc(NC2CCCCC2)nc(-n2nc(C)cc2C)n1`, the Potency entry in [1] and in assay [2] was “inactive” in each case.
Regarding `COc1ccc(/C=C/C(=O)Nc2ccccc2C(=O)O)cc1OC`, the Potency result (in [1]; in [2]; in the assay with 3D7) was “inactive” throughout. The Potency in [3] is 3.01 µM (active); in [5], 21.3 µM (active). Also, the compound was classed as inactive in assay [4] and in [6]. Also, the activity, negative = inhibition in assay [7] (parasite line A) is 3.65% (inactive); in [7] (parasite line B), -0.207% (inactive).
As for `COc1cc(CNC(=O)CCCC/C=C/C(C)C)ccc1O`, the Potency entry (in assay [1]; in assay [2]; in [3]; in [5]; with 3D7; with 7G8) was “inactive” each time. Moreover, the result in assay [4] and in assay [6] was inactive. Also, the activity, negative = inhibition in assay [7] (parasite line A) was -2.8% (inactive); in assay [7] (parasite line B), 8.8% (inactive).
